From PubChem BioAssay AID1024 (Sanford-Burnham Center for Chemical Genomics, 2008)
Among all 96,000 compounds or so, about 1,400 (1.5%) were called active.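 Rule for the calls: active = activation factor of 2 or more for CYP2C9 at a 5 µM dose; inactive = the rest.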 The list comes from a sample in which actives are over-represented; it also holds similar structures and randomly drawn compounds.

The compounds below were run against Cytochrome P450 2C9 (Homo sapiens) (UniProt P11712) (assay: human CYP2C9 activators, primary screen, biochemical, luminescence (AID 1024;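 note: 0 = sulfaphenazole-blocked wells and 1 = vehicle-only wells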)). Conditions: recombinant CYP2C9, luciferin-H conversion, at 5 µM, hits give high values, factor 1 = untreated enzyme, 0 = blocked.
Cytochrome P450 2C9 (Homo sapiens), sequence (P11712 whole entry, looked up): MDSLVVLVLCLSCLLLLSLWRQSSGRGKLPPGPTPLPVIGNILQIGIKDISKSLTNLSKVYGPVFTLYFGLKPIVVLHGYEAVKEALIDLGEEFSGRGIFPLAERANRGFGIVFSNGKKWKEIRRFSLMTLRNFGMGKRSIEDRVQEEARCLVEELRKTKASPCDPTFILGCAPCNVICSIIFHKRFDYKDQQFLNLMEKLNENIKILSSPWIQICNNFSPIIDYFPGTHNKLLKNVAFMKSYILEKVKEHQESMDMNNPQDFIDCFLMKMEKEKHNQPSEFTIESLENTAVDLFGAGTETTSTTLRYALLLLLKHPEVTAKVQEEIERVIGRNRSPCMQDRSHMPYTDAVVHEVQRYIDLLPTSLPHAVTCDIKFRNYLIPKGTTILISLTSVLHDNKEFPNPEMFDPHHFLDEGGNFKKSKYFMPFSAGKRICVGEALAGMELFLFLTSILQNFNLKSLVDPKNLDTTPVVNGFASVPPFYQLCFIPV

Row | Compound | activation factor
1 | c1ccc(COc2ccccc2CNCc2cccnc2)cc1 | 1.1 (inactive)
2 | O=C(NCc1ccc2c(c1)OCO2)C1CCCN(S(=O)(=O)c2cccs2)C1 (stereo not given) | 0.1 (inactive)
3 | CN1C2CCC1/C(=C\c1ccccc1Cl)C(=O)/C2=C\c1ccccc1Cl | 1.8 (inactive)
4 | COC(=O)c1ccccc1NC(=O)Cn1nc(C(F)(F)F)c2c1CCC2 | 0.8 (inactive)
5 | CCOc1cc(C)c(Cl)cc1S(=O)(=O)n1nnc2ccccc21 | 0.6 (inactive)
6 | Cc1cccc(N(CC(=O)Nc2ccc(-c3nc4ccc(C)cc4s3)cc2)S(C)(=O)=O)c1 | 0.9 (inactive)
7 | O=C(Cc1ccc(F)cc1)NC1CCCC1 | 1.4 (inactive)
8 | CCN(c1ccccc1)S(=O)(=O)c1ccc(NC(=O)C(C)(C)C)cc1 | 0.7 (inactive)
9 | Cc1ccc(S(=O)(=O)N2CCCC2C(=O)NCc2ccco2)cc1 (stereo not given) | 1.5 (inactive)
10 | COc1ccc(S(=O)(=O)N2CCCC2)c(C)c1C | 2.5 (active)
11 | C=CCn1c(COc2ccccc2F)nnc1SCC(=O)N1CC(=O)Nc2ccccc21 | 0.9 (inactive)
12 | O=C(Nc1ccc2c(c1)OCO2)C1CC(c2c(F)cccc2Cl)=NO1 (stereo not given) | 2.6 (active)
13 | CCC(=O)Nc1ccc(S(=O)(=O)NCC2CCCO2)cc1 (stereo not given) | 1 (inactive)
14 | O=C(O)C1CC=CCC1C(=O)Nc1ccccc1C(=O)N1CCN(c2ccccc2)CC1 (stereo not given) | 0.9 (inactive)
15 | O=c1c2ccccc2nc2n1C(CSCc1ccccc1)CS2 (stereo not given) | 0.9 (inactive)
16 | N#Cc1ccc(-c2ccc(Cl)cc2)nc1Oc1ccc(F)cc1 | 0.9 (inactive)
17 | COc1ccc(Cl)cc1S(=O)(=O)N1CCN(CC(=O)C(C)(C)C)CC1 | 2.4 (active)
18 | COC(=O)c1c(C)c(C)nc(N)c1C#N | 1.1 (inactive)
19 | O=C1c2ccccc2C(=O)N1Cc1cc(-c2ccccc2Cl)no1 | 2.3 (active)
20 | COc1ccc(/C=C2\CCCC3C2=NN(C(=O)c2scnc2C)C3c2ccc(OC)cc2)cc1 (stereo not given) | 0.2 (inactive)
21 | CN1OC(COC(=O)c2ccc(Cl)cc2)CC1c1ccccc1 (stereo not given) | 0.6 (inactive)
22 | O=C(CNS(=O)(=O)c1cccc(C(F)(F)F)c1)Nc1ccccc1F | 1.2 (inactive)
23 | COc1ccccc1C(=O)Nc1ccc(NC(=O)c2ccco2)c(C)c1 | 2.8 (active)
24 | COc1ccccc1N1CCN(C(=O)CSc2nnc(-c3ccoc3C)o2)CC1 | 0.7 (inactive)
25 | CCOC(=O)Nc1ccc(S(=O)(=O)N(C)C(C)C)cc1 | 0.7 (inactive)
26 | O=C(COc1ccc(Br)cc1F)NC1CCN(Cc2ccccc2)CC1 | 0.7 (inactive)
27 | Cc1ccc(CNC(=O)C2CC(c3ccccc3[N+](=O)[O-])=NO2)o1 (stereo not given) | 1.2 (inactive)

Row | Compound | activation factor
28 | O=C(CCc1ccc(S(=O)(=O)N2CCOCC2)cc1)Nc1ccc2ccccc2c1 | 0.4 (inactive)
29 | COc1cc(C2C(C(=O)OCCC#N)=C(C)NC3=C2S(=O)(=O)c2ccccc23)cc(OC)c1OC (stereo not given) | 0.5 (inactive)
30 | CC(C)CC(=O)Nc1cc(C(F)(F)F)ccc1N1CCOCC1 | 0.9 (inactive)
31 | O=c1c2ccccc2nc2n1C(CSCc1cccc(C(F)(F)F)c1)CS2 (stereo not given) | 0.6 (inactive)
32 | Cc1cc(C)c2c3c(sc2n1)C(c1ccccc1)C(C#N)=C(N)O3 (stereo not given) | 0.9 (inactive)
33 | Cc1ccc2nc(/C(C#N)=C\c3ccc(OC(=O)c4cccs4)cc3)[nH]c2c1 | 0.2 (inactive)
34 | COc1ccccc1-c1nnc(SCC(=O)Nc2ccccc2)o1 | 1.6 (inactive)
35 | Cc1ccc(N2CCN(C3=NC(=O)/C(=C\c4cccs4)S3)CC2)cc1 | 2.3 (active)
36 | Cc1ccn(C(CC(=O)c2ccc(Br)cc2)C(=O)O)n1 (stereo not given) | 2.1 (active)
37 | O=C(NCc1ccccn1)c1cc2ccccc2oc1=O | 1.3 (inactive)
38 | COc1ccc(-c2noc(-c3cccc(OC)c3OC)n2)cc1OC | 2 (active)
39 | O=C1c2ccccc2C(=O)N1CCCc1nc(-c2ccccc2)no1 | 0.8 (inactive)
40 | O=C(Oc1ccccc1)Oc1ccc2c(c1)oc(=O)c1ccccc12 | 1.6 (inactive)
41 | C=CCn1c(COc2cccc3cccnc23)nnc1SCC(=O)OC | 4.1 (active)
42 | COc1ccccc1C(=O)C(O)c1ccccc1OC (stereo not given) | 1 (inactive)
43 | O=C(CN1CCN(S(=O)(=O)c2ccc(Cl)s2)CC1)NCc1ccc(Cl)cc1 | 0.4 (inactive)
44 | COc1ccc(S(=O)(=O)Nc2ccc(F)cc2)c(C)c1C | 0.3 (inactive)
45 | COCc1cc(C)nc2sc3c(=O)n(-c4cccc5ccccc45)nnc3c12 | 0.7 (inactive)
46 | CCOc1ccc(S(=O)(=O)NCC2CCCO2)cc1 (stereo not given) | 0.9 (inactive)
47 | CC(=O)Cc1nsc(NC(=O)c2csc3c2CCCC3)n1 | 0.7 (inactive)
48 | O=C(Cn1nc(C(F)(F)F)c2c1CCC2)NCc1ccc(F)cc1 | 3.2 (active)
49 | Cc1ccc2c(c1)-c1c(ssc1=S)C(C)(C)N2C(=O)CN1C(=O)c2ccccc2C1=O | 0.2 (inactive)
50 | Cc1nc(Cl)c2oc3ccccc3c2n1 | 0.9 (inactive)
51 | Cc1ccc(S(=O)(=O)NCCN2CCOCC2)cc1C | 0.8 (inactive)
52 | COc1ccc(NCc2nnc(SCc3ccccc3)n2-c2ccc(OC)cc2)cc1 | 0.4 (inactive)
53 | COc1ccc(C)cc1N(C)C(=O)c1coc(=O)c2ccccc12 | 0.7 (inactive)
54 | Cc1ccc(S(=O)(=O)NCC(=O)OCC(=O)N2CCc3ccccc32)cc1 | 1.3 (inactive)

Row | Compound | activation factor
55 | O=C(NNC(=O)c1cccnc1)Nc1ccccc1 | 1.1 (inactive)
56 | Cc1cc(C)nc(NC(=O)Nc2ccccc2C(F)(F)F)n1 | 2.9 (active)
57 | COc1cccc(C(=O)Nc2ccc(NC(=O)c3ccco3)cn2)c1 | 0.8 (inactive)
58 | CCCc1cc(=O)[nH]c(SCC(=O)c2cc(C)n(CCC)c2C)n1 | 0.9 (inactive)
59 | CCOc1ccc(NC(=O)C2CC(=O)N=C(N)S2)cc1 (stereo not given) | 1 (inactive)
60 | CC1CC(C)CN(C/C=C/c2ccccc2[N+](=O)[O-])C1 (stereo not given) | 0.9 (inactive)
61 | C=CCOC(=O)C1=C(C)NC(C)=C(C(=O)OCC=C)C1c1cccs1 | 0 (inactive)
62 | O=C(COc1ccccc1)NCc1ccc2c(c1)OCO2 | 0.7 (inactive)
63 | COc1ccccc1C(=O)Oc1ccc(N2C(=O)CCC2=O)cc1 | 2.1 (active)
64 | COc1ccc(-c2csc3nc(-c4ccccc4F)oc(=O)c23)cc1OC | 1 (inactive)
65 | COC(=O)c1cc(Cl)c(NC(=O)c2ccco2)cc1OC | 2.4 (active)
66 | Cc1cc(NC(=O)Cn2nc(C(F)(F)F)c3c2CCCC3)no1 | 0.9 (inactive)
67 | COc1ccc(C2SCCN2S(=O)(=O)c2ccccc2)cc1OC (stereo not given) | 2.1 (active)
68 | COc1cc(-c2nc(-c3ccncc3)no2)cc(OC)c1OC | 0.2 (inactive)
69 | O=C(Nc1cccc2ccccc12)N1CCN(Cc2ccc3c(c2)OCO3)CC1 | 0.6 (inactive)
70 | O=C(c1ccc2c(c1)OCCO2)C1CCN(S(=O)(=O)c2cccc(F)c2)CC1 | 1.2 (inactive)
71 | COc1ccc(NC(=O)Nc2ccc3nsnc3c2)cc1 | 0.8 (inactive)
72 | N#Cc1ccsc1NC(=O)CN1CCCCC1 | 1.2 (inactive)
73 | Cc1cc(SCC(=O)c2ccccc2)nc(SCC(=O)c2ccccc2)n1 | 0.3 (inactive)
74 | O=C(Nc1ccc2sc3ccccc3c(=O)c2c1)c1ccccc1Cl | 1.1 (inactive)
75 | CC(CC(=O)Nc1cc(C(F)(F)F)ccc1Cl)c1ccccc1 (stereo not given) | 2.4 (active)
76 | Cc1ccc(-c2nn(-c3ccccc3)cc2/C=N/NC(=O)c2ccc3c(c2)OCO3)cc1 | 0.2 (inactive)
77 | Cc1c(Nc2cc(N3CCCC(C)C3)c3nonc3c2[N+](=O)[O-])c(=O)n(-c2ccccc2)n1C (stereo not given) | 0.6 (inactive)
78 | Cc1ccc(NC(=S)NC2CCCC2)cc1 | 0.7 (inactive)
79 | CS(=O)(=O)N1CCN(C(=O)c2cc3ccccc3oc2=O)CC1 | 1 (inactive)
80 | O=C(CSCc1ccc([N+](=O)[O-])cc1)NCCSCc1ccccc1 | 0.6 (inactive)
81 | CCOC(=O)c1sc2nc(SC)nc(-c3ccccc3)c2c1N | 0.9 (inactive)

Row | Compound | activation factor
82 | COc1ccc(NC(=O)c2cccc(NC(=O)c3ccco3)c2)c(OC)c1 | 1.5 (inactive)
83 | COc1cccc(C(=O)NNC(=O)c2ccccc2Br)c1 | 2.8 (active)
84 | CCOc1ccc(S(=O)(=O)Nc2ccc(S(=O)(=O)Nc3cc(OC)ccc3OC)cc2)cc1 | 0.2 (inactive)
85 | Cc1c(Nc2nc3ccccc3nc2NS(=O)(=O)c2cccs2)c(=O)n(-c2ccccc2)n1C | 0.5 (inactive)
86 | O=C(CCCN1C(=O)c2cccc3cccc(c23)C1=O)N1CCN(Cc2ccc3c(c2)OCO3)CC1 | 2.4 (active)
87 | O=C(CC1OC(=O)c2ccccc21)NC1CCCCC1 (stereo not given) | 2 (active)
88 | O=S(=O)(c1cccs1)N1CCN(Cc2ccccc2)CC1 | 0.3 (inactive)
89 | O=C(NCc1ccco1)C1CCCN(S(=O)(=O)c2ccccc2)C1 (stereo not given) | 0.7 (inactive)
90 | COc1ccc(S(=O)(=O)N2CCCC(C(=O)N3CCN(C)CC3)C2)cc1C (stereo not given) | 1.2 (inactive)
91 | CCOc1ccccc1NC(=O)Nc1cc(OC)ccc1OC | 1 (inactive)
92 | CCN(c1ccccc1)S(=O)(=O)c1ccc(N)cc1 | 2.4 (active)
93 | O=C(NC1CCCCC1)C1c2ccccc2C(=O)N1Cc1ccco1 (stereo not given) | 0.9 (inactive)
94 | Cc1cccc(C)c1NC(=O)c1ccc(CN2CCc3ccccc3C2)cc1 | 1.1 (inactive)
95 | CCOC(=O)c1sc(C)c2c1NC(C)(c1cccc3ccccc13)NC2=O (stereo not given) | 0 (inactive)
96 | COc1ccc(S(=O)(=O)NC(CC(=O)NCc2ccccc2OC)c2ccco2)cc1 (stereo not given) | 1.4 (inactive)
97 | Cc1nn(Cc2ccc(Cl)c(Cl)c2)c(C)c1NC(=O)c1cc(C2CC2)on1 | 0 (inactive)
98 | COc1ccc(NC(=O)C2CCCN(S(=O)(=O)c3cccc4cccnc34)C2)cc1OC (stereo not given) | 1.2 (inactive)
99 | O=C(C(NS(=O)(=O)c1cccc2nsnc12)c1ccccc1)N1CCN(c2ccccc2)CC1 (stereo not given) | 0 (inactive)
100 | CCOc1ccccc1Nc1nnc(SCC(=O)Nc2cc(C)on2)s1 | 0.9 (inactive)
101 | CCN(CC)c1ccc(/C=N/Nc2nc(C)cc(=O)[nH]2)cc1 | 1.2 (inactive)
102 | CC(C)C(=O)Nc1cccc(C(=O)Nc2ccc3c(c2)OCO3)c1 | 0.4 (inactive)
103 | COc1ccccc1NC(=S)NC(=O)C(C)C | 0.9 (inactive)
104 | Cc1cc(C)c(S(=O)(=O)NCCCN2CCOCC2)cc1Br | 2 (active)
105 | O=C(CSCc1ccccc1)N1CCc2ccccc21 | 1.1 (inactive)
